Screening results (PubChem)
D1 agonist – Allosteric Agonists of the Human D1 Dopamine Receptor: qHTS; D(1A) dopamine receptor (Homo sapiens), P21728; HEK293 T-REx D1 cells, calcium flux, agonist mode; activation, % at 2 µM; 360,000 compounds, 1% hits; AID 504660, 2011; in the data active = activation above about 30%; also: 0% is about no effect
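Tetracycline-induced HEK293 TREx D1 cells, force-coupled to calcium signalling, were dye-loaded with a no-wash calcium kit. Compound was pin-added after a 10 s baseline. Fluorescence was read kinetically at 1 cycle/s for 180 s, with calcium rises flagged as agonism.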
D1 PAM – Potentiators of Human D1 Dopamine Receptor: qHTS | D(1A) dopamine receptor (Homo sapiens), P21728 | HEK293 TREx D1 cells, calcium flux, dopamine EC20 potentiation | potentiation, % at 10 µM | 360,000 compounds, 0.036% hits | AID 504651, 2011; in the data active = potentiation above about 30%; also: 0% is about no effect
D1 antag – Antagonist of Human D 1 Dopamine Receptor: qHTS | HEK293 TREx D1 cells, calcium flux, dopamine EC80; hits give low values | activity change, negative = inhibition, % at 10 µM | 360,000 compounds, 3.2% hits | AID 504652, 2011; in the data active = activity change below about -30%; also: % is scaled to controls: 0 for no effect and ±100 for the full control effect
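Tetracycline-induced HEK293 Trex D1 cells, force-coupled to calcium, dye-loaded; compounds added and read 180 s, then EC80 dopamine added and calcium flux tracked kinetically another 180 s.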
D3 antag – qHTS of D3 Dopamine Receptor Antagonist: qHTS; D(3) dopamine receptor (Homo sapiens), P35462; D3R cells, DiscoveRx beta-arrestin luminescence, antagonist mode; hits give low values; max response, negative = inhibition, %; 360,000 compounds, 2.5% hits; in the data active = max response below about -50%; inconclusive = no clear call, values can overlap the other calls; also: % is scaled to controls: 0 for no effect and ±100 for the full control effect
Target sequence (P35462 whole entry, looked up): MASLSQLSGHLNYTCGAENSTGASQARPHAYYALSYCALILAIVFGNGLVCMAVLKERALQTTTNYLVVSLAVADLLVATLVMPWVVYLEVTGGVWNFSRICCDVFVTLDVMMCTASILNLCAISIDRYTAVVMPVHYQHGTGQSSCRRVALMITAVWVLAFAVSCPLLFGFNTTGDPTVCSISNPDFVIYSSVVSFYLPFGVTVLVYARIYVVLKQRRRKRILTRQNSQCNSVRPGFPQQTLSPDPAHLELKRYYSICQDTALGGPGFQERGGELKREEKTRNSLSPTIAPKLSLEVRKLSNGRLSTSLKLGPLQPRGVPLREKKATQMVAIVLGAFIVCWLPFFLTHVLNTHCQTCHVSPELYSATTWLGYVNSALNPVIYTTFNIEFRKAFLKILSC
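Cells plated overnight at 1500 cells/well, then exposed to library compounds with dopamine controls for 90 minutes at 37 degrees C. DiscoveRx reagent added for 30–60 minutes at room temperature; luminescence read, quantitative HTS format.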
DRD3 agonist – qHTS of D3 Dopamine Receptor Agonist: qHTS; D(3) dopamine receptor (Homo sapiens), P35462; 410,000 compounds, 0.58% hits; max activation, %; D3R DiscoveRx beta-arrestin cells, luminescence, 90 min; AID 652048, 2013; in the data active = max activation above about 30%; also: 0% is about no effect
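Cells at 1500/well, incubated overnight, then treated with pinned compounds (dopamine as control) for 90 min at 37 degrees C. DiscoveRx reagent added for 30 - 60 minutes at room temperature; luminescence read.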
* = called active by the depositor; ? = inconclusive; . = no result given; ! = not active in a repeat. The list is not random: actives were taken first. Their share in the collection is about 6.1%.

SMILES	D1 agonist	D1 PAM	D1 antag	D3 antag	DRD3 agonist
Cc1ccc(NC(=O)C2CCCN(S(=O)(=O)c3cccs3)C2)c(C)c1 (stereo unspecified)	1.4	3.1	0.9	.	4.4
Clc1ccc(CSc2nnc(-c3c[nH]c4ccccc34)o2)cc1	3.2	-7.0	-6.3	-13.7	-2.9
Cc1sc(NC(=O)CCl)c(C(=O)c2ccccc2)c1C	1.5	-3.5	0.6	-66.3*	-3.9
C/C(Cn1cnc([N+](=O)[O-])n1)=N\NC(=O)c1ccccc1	2.5	1.1	-12.5	-18.5	-6.2
CCc1ccc(N2C(=O)CS(=O)(=O)C23C(=O)N(Cc2ccccc2F)c2ccccc23)cc1 (stereo unspecified)	6.3	-1.0	-14.5	.	-3.3
CCn1cc2nc(SCc3cccc(C(F)(F)F)c3)n(Cc3ccc(Cl)cc3)c(=O)c2n1	8.4	-4.5	34.1	.	-8.3
CCCCOc1cccc(C(=O)N(Cc2cccs2)c2ccc(OC)cc2)c1	19.2	0.8	-2.9	.	-15.2
Cc1ccc(CN(C(=O)c2ccc(C(C)(C)C)cc2)c2ccccn2)o1	0.8	-1.4	-7.8	.	0.3
CCc1ccc(CNC(=O)CCN2C(=O)COc3ccccc32)cc1	-3.1	-0.3	4.3	.	-22.3
CCOC(=O)c1scc(-c2ccc(C)cc2)c1S(=O)(=O)Nc1ccc(OC)c(Cl)c1	9.8	-5.9	-3.2	.	-1.3
CC1=C(/C=C/C(C)=C/C=C/C(C)=C/C(=O)Nc2ccc(O)cc2)C(C)(C)CCC1	0.6	3.5	.	23.2	69.1*!
CCc1nc2c(c(=O)c3ccccc3n2C)c(=O)n1C1CCCCCC1	194.8*	-1.9	-28.1	?	-1.3
S=C(NCc1ccco1)NCC(c1ccco1)N1CCCCC1 (stereo unspecified)	2.2	5.3	11.9	-65.8*	0.2
Cc1cc2c(cc3c(SCc4ccccc4Cl)nnc(C)n32)o1	-0.3	-2.1	-0.5	.	12.2
CN(C)c1ccc(/C=C/C(O)=C2/C(=O)N(C)C3(C)CC2c2ccccc2O3)cc1 (stereo unspecified)	68.8*	-5.0	-24.4	.	.
FC(F)(F)Oc1ccccc1C(c1nnnn1C1CCCC1)N1CCN(C/C=C/c2ccccc2)CC1 (stereo unspecified)	.	.	.	-96.6*	-15.3
Cc1ccc(Nc2cc(C)nn2-c2nc(C)cc(=O)[nH]2)cc1	-1.3	-1.0	6.3	-66.8*	0.3
CCC1=Nc2cc(C(=O)NCc3cccnc3)ccc2Sc2ccc(C)cc21	2.8	-19.4	-76.3*	-10.0	-16.3
COc1ccc(C(=O)c2sc3nc(C)cc(-c4cccs4)c3c2N)cc1OC	82.0*	-0.2	30.8	10.9	51.6*
O=C(O)c1cc(F)c(S(=O)(=O)N2CCN(S(=O)(=O)c3ccc4c(c3)OCCO4)CC2)cc1F	1.1	-1.6	-18.0	.	.
COc1ccc(/C=C/C(=O)c2ccc(OC)cc2OC)c(OC)c1	0.9	-5.3	-3.9	-2.5	34.9*
CCCn1c(N)c(N2CCCCC2)c(=O)n(CC(=O)Nc2ccccc2C)c1=O	0.1	-1.9	8.5	9.4	1.1
CCC1Sc2ccc(S(=O)(=O)Nc3ccc(OC)c(OC)c3)cc2NC1=O (stereo unspecified)	6.9	4.5	-7.9	23.7	15.5
C#CCOCCOCCOCCNc1nc(N2CCN(C(=O)[C@H]([C@@H](C)CC)n3cc(CCCCN)nn3)CC2)nc(N2CCN(C(=O)[C@H](CCCCN)n3cc(CC(C)O)nn3)CC2)n1 (stereo partly specified)	2.6	-9.8	-13.3	-17.8	-5.0
O=C(COC(=O)c1ccccc1SCC(=O)NC1CCS(=O)(=O)C1)NC1CCS(=O)(=O)C1 (stereo unspecified)	4.3	6.5	2.2	0.1	5.2
SMILES	D1 agonist	D1 PAM	D1 antag	D3 antag	DRD3 agonist
COc1cc(NC(=O)c2cc([N+](=O)[O-])ccc2NC(=O)CNC2CCCCC2)cc(OC)c1	4.5	-0.7	5.6	6.2	-9.0
COc1cc(Cl)c(C)cc1NC(=O)CSc1cc(-c2ccccc2)nc(C)n1	1.6	-2.2	-7.5	.	16.4
CCCCn1nnnc1C(c1cc2ccccc2o1)N1CCN(C/C=C/c2ccccc2)CC1 (stereo unspecified)	.	.	.	-72.1*	-5.5
Cc1cc(C)c2c(=O)cc(C(=O)Nc3sc4c(c3C#N)CCCC4)oc2c1	10.2	-1.1	1.3	.	8.1
Cc1csc2c(N3CCN(C(=O)Nc4ccccc4)CC3)ncnc12	9.5	-14.1	-4.4	-1.9	12.4
Cc1cccc(N(CC(=O)NC2CCCC2)C(=O)CCC(=O)Nc2cc(C)on2)c1	-0.2	2.5	15.8	5.7	32.1*
CCOC(=O)C1=C(C)n2c(s/c(=C/c3cccc([N+](=O)[O-])c3)c2=O)=NC1c1ccc(O)c(OC)c1 (stereo unspecified)	9.5	1.8	-90.4*	-27.3	-55.7
Oc1ccc(NCc2ccccc2OCc2ccc(Cl)cc2)cc1	0.3	-3.2	-2.6	.	-1.4
Nc1n[nH]c(N)c1N=Nc1ccccc1F	0.3	0.8	-34.9*	-15.7	4.0
CSC(=Nc1ccccc1)N=C(SCc1ccccc1)N(C)C	.	.	.	-84.4*	-13.4
N#Cc1ccccc1Cn1cc(/C=N/Nc2ccc([N+](=O)[O-])cn2)c2ccccc21	7.6	1.8	6.9	-52.4*	-9.6
O=C(NCCN1CCC(Cc2ccccc2)CC1)C1CCCN(S(=O)(=O)c2cnc[nH]2)C1 (stereo unspecified)	2.7	.	-4.2	-77.5*	-15.0
CCCCNC(=O)c1nn(-c2ccc(C)cc2)c(=O)n(C)c1=O	0.2	-1.5	-8.3	.	-6.4
C/C(=N\Nc1ccc([N+](=O)[O-])cc1)c1ccc(N2CCOCC2)cc1	38.9*	-1.7	-0.6	-8.8	-6.9
Cc1cccc(N2C(=O)CSC23CCCCC3)c1	1.6	-7.8	-34.0*	11.9	2.7
O=C(CCN1CCCCC1)NNC(=S)NC(=O)c1ccc(Br)cc1	3.4	-0.9	-36.1*	5.2	3.8
CC(=O)Nc1nonc1-c1nc2ccccc2n1Cc1ccccc1Br	1.0	-1.8	-69.7*	.	-4.2
Cc1ccc(C)c(NC(=O)CC2NCCNC2=O)c1 (stereo unspecified)	-0.8	-3.4	2.9	.	-8.7
CCOc1ccc(N2C(=O)CC(SCCN)C2=O)cc1 (stereo unspecified)	2.8	3.6	0.5	?	0.1
CCOC(=O)c1c(C)[nH]c(C)c1S(=O)(=O)N(C)CC(=O)Nc1cc(C)ccc1OC	0.3	-7.1	-40.1*	0.2	0.0
C1CCC(C(CC2CCCCN2)C2CCCCC2)CC1 (stereo unspecified)	135.7*	12.8	67.5	-2.9	0.0
